Laboratory results from the GenesisPotency data set.
Among all 290,000 compounds or so, about 3,000 (1%) were called active. This is one part of a sample in which actives are shown more often than they occur. Rule as the data show it: active = inhibition mostly above about 36% (no sharp cut-off); inactive = mostly below about 34%.

What follows are compounds tested against T1, Nucleotide-binding oligomerization domain-containing protein 1, Homo sapiens (UniProt Q9Y239) (assay: inhibition of NOD1-driven NF-kB reporter – cell-based, luminescence, uHTS, primary screen (AID 1578)).
T1 sequence (whole entry): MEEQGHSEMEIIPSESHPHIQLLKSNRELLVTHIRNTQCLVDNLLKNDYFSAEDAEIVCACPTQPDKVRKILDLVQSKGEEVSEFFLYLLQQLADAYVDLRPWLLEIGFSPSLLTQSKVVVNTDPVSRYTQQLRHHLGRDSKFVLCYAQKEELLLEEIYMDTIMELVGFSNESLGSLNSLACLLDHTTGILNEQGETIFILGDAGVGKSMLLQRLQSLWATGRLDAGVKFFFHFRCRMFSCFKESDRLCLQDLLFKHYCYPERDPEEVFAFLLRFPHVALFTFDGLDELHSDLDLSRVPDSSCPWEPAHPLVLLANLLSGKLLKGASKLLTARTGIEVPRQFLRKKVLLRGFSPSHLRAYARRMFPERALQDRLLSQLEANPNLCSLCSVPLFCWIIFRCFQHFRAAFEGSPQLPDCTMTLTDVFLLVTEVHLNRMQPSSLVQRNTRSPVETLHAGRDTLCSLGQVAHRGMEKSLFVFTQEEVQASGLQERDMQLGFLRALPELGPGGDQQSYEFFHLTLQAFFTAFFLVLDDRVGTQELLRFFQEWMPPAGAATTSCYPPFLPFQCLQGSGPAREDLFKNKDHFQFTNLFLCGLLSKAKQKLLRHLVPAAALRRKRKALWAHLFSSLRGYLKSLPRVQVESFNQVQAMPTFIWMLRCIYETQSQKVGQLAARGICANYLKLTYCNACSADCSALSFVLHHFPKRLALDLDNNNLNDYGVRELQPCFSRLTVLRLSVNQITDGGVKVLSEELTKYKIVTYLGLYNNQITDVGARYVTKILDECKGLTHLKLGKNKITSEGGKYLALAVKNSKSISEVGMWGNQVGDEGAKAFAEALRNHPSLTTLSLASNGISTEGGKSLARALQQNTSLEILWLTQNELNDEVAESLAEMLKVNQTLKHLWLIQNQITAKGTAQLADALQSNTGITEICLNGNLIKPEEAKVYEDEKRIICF

outcome, active:
COc1ccc2cc3c(N)nn(C(=O)c4ccccc4Cl)c3nc2c1
COc1ccc(C(=O)/C=C/C(=O)N(CC(=O)NC2CCCCC2)Cc2ccccc2OC)c(O)c1
CC1=C(C(=O)OCc2ccc3c(c2)OCO3)C(c2ccc(O)c([N+](=O)[O-])c2)NC(=O)N1 (stereo not drawn)
COC(CN(C(=O)CCl)C(C(=O)NC1CCCCC1)c1ccccc1C)OC (stereo not drawn)
Cl.O=[N+]([O-])c1ccc2ncnc(N3CCN(Cc4ccc5c(c4)OCO5)CC3)c2c1
CCOc1ccc2nc(NC(=O)c3ccccn3)sc2c1
C=CCNC(=S)N/N=C(\C)c1ccccn1
COC(=O)c1ccc2c(c1)C(C)(C)C(/C=C/c1ccc(O)cc1)=[N+]2C.[I-]
O=C(/C(=C/c1ccc(Cl)cc1)c1nc2ccccc2[nH]1)c1ccccc1
O=[N+]([O-])c1ccc(Sc2cccc3cccnc23)c([N+](=O)[O-])c1
Cc1cc(Cl)c(S(=O)(=O)N2CCCCCC2)cc1OCC(=O)NC1CCCCC1
O=C(COc1ccc(Br)cc1)Nc1ccc(Cc2ccncc2)cc1
O=C1NC(=O)/C(=C\c2ccccc2Oc2ccc(F)c(F)c2)S1
CN(C)c1ccnc2sc(C(N)=O)c(N)c12
COc1cc(OC)c(OC)cc1/C=C/C(=O)c1ccc(NS(=O)(=O)c2ccc(C)cc2)cc1
CC(C)(C)c1ccc(-c2noc(CCC(=O)Nc3cccnc3)n2)cc1
COc1ccc(-c2csc3ncnc(NCCO)c23)cc1
Cc1cccc(NC(=O)/C=C/c2ccc([N+](=O)[O-])s2)c1
COc1ccc(-c2cc(C)no2)cc1S(=O)(=O)N1CCN(c2ccccc2F)CC1
O=C(CCl)c1cc2c3c(c1)CC(=O)N3CCC2
N#C/C(=C\C=C\c1ccccc1[N+](=O)[O-])C(=O)NC1CCCCC1
CCS(=O)(=O)c1ncc(Cl)c(C(=O)Nc2ccc(S(=O)(=O)N(C)c3ccccc3)cc2)n1
COc1ccc(Cc2nc3ccc(C(=O)N4CCN(C)C(C)C4)cc3o2)cc1OC (stereo not drawn)
CCOc1ccc(Nc2ncnc3ccc([N+](=O)[O-])cc23)cc1
O=C(NC1CCCCC1)C(c1cccnc1)N(C(=O)CCl)c1cccc(Cl)c1 (stereo not drawn)
CC(=O)Cn1ncc(Br)c(Br)c1=O
Cn1c(=O)c(C(=O)CCl)c(N)n(Cc2ccccc2)c1=O
COC(=O)C1CCCCN1C(=O)c1cc(COc2cccc3cnccc23)on1 (stereo not drawn)
O=C(c1ccccc1)c1nn(-c2ccc(Cl)cc2)c(=O)cc1C(F)(F)F
Cn1c(/C=C/c2ccc(Cl)cc2Cl)c([N+](=O)[O-])c(=O)n(C)c1=O
Br.CCCCCCCCCn1c2c(c(=N)c3c1CCC3)CCC2
O=C(NCCCSc1ccccc1)c1cc(Cl)ccc1O
CCOc1cc(C)c(Cl)cc1S(=O)(=O)n1nnc2ccccc21
C=CCn1c(Oc2ccccc2F)nc2c1c(=O)n(C)c(=O)n2C
CCn1nc(C)cc1C(=O)NC1CCCc2c1cnn2-c1ccc(C)c(C)c1 (stereo not drawn)
O=C(NC(NC(=S)Nc1ccc(Cl)cc1Cl)C(Cl)(Cl)Cl)c1cccc([N+](=O)[O-])c1 (stereo not drawn)
O=C(NCc1ccccc1)C1=C[C@@H](c2csc3ccccc23)C[C@@H](OCCCCO)O1
CC(=O)NC(=C(Cl)Cl)S(=O)(=O)c1ccccc1
Cc1cc(C)cc(OCC(=O)OC/C(O)=C(\C#N)c2nc3ccccc3[nH]2)c1
COc1ccc(-n2cnc3ccccc32)cc1
Cc1[nH]c(=O)c(C(=O)/C=C/c2ccccc2)c2c1CCCC2
COc1ccccc1OCC(=O)OC/C(O)=C(\C#N)c1nc2ccccc2[nH]1
Cn1nccc1C(=O)NC1CCCc2c1cnn2-c1ccc(F)cc1F (stereo not drawn)
COc1ccc(-c2cc3nc(C)n(N)c(=O)c3s2)cc1
Cc1csc2ncnc(N3CCN(S(=O)(=O)c4cccc(C(F)(F)F)c4)CC3)c12
CC(Oc1ccc(Br)cc1)C(=O)Nc1nc(-c2ccccn2)cs1 (stereo not drawn)
Cn1c(=O)[nH]c(=O)c2c1nc([N+](=O)[O-])n2Cc1ccccc1
O=C(NC1CCCCC1)C(c1cccnc1)N(C(=O)CCl)c1ccc(F)cc1 (stereo not drawn)
COc1ccc(-c2cc(C(F)(F)F)nc(S(=O)(=O)CCCC(=O)Nc3cccnc3Cl)n2)cc1OC
O=C(Nc1ccccc1C(=O)Nc1nnc(C(F)(F)F)s1)c1ccccc1
COc1ccc2cc3c(N)nn(C(=O)Cc4ccccc4OC)c3nc2c1
COc1ccc2[nH]c(=O)c3c(c2c1)OC(C)(C)C=C3
Cc1ccc(Cl)cc1N1CCN(C(=O)c2cc3c(=O)[nH]c4ccccc4c3n2C)CC1
O=C(CN1C(=O)c2ccccc2S1(=O)=O)c1ccc2c(c1)OCCCO2
Cc1c(C)n(Cc2ccccc2)c2ncnc(Cl)c12
O=C(NNC(=O)c1ccccc1OCc1ccc(F)cc1)c1ccccc1O
Cc1ccc(C(=O)N/N=C/c2ccc([N+](=O)[O-])s2)cc1
N#C/C(=C(/O)COC(=O)COc1cccc(Br)c1)c1nc2ccccc2[nH]1
O=C(/C=C/c1ccc2c(c1)OCO2)Nc1nc(-c2ccccc2)cs1
Cc1cc(C(=O)CSc2nc3ccccc3c(=O)n2C)c(C)n1Cc1ccc2c(c1)OCO2
N#Cc1c(NC(=O)CSc2ncn[nH]2)sc2c1CCCC2
COc1ccc(OC)c(/C=C/c2ccc3cccc(O)c3n2)c1
CN(C)S(=O)(=O)c1cccc(NC(=O)c2ccc(COc3ccccc3)cc2)c1
O=C(Nc1ccccc1Cl)/C(Cl)=C(\Cl)S(=O)c1ccccc1 (stereo not drawn)
O=C(Nc1nc2ccccc2n1CCOc1ccc(Cl)cc1)c1ccco1
O=S(=O)(Nc1cccc2ncccc12)c1cccs1
Br.CCCCCCCCCCn1ccc(=N)cc1
COc1ccccc1/C=C/C(=O)c1c2c(c(C)[nH]c1=O)CCCC2
CCOC(=O)CC1CCCCN1C(=O)c1cc(COc2cccc3cnccc23)on1 (stereo not drawn)
COc1ccc(-c2cn[nH]c2-c2ccc(O)cc2O)cc1
O=C(CCCc1nc(-c2ccc(Cl)cc2)no1)NC1CCCCC1
N#CCCS(=O)(=O)c1nnnn1-c1ccccc1
OCCCNc1nccc(-c2cc(Nc3cccc(Cl)c3)ncn2)n1
COc1ccc(C)cc1NC(=O)c1ccccc1NS(=O)(=O)c1ccc(Cl)s1
O=c1cc(CSc2ccc(Cl)cc2)nc(-c2ccccn2)[nH]1
CCCCN(C)S(=O)(=O)c1ccc(C(=O)Nc2nnc(-c3cccs3)o2)cc1
N#CC(C#N)=C(Nc1ccc(F)cc1)SCc1cccc(F)c1
COc1cccc(NC(=O)CN(C)CC(=O)Nc2ccc(C)c([N+](=O)[O-])c2)c1
CN(Cc1ccccc1)C(=S)NC(=O)c1ccc(-c2ccccc2)cc1
N=C1SCC(=O)N1c1ncc(Cc2cccc(Cl)c2)s1
CC(C)(C)OC(=O)NCC(=O)Oc1cc2oc(=O)cc(-c3ccccc3)c2cc1Cl
COc1ccc(CS(=O)/C(Cl)=C(/Cl)C(=O)Nc2ccc(OC)nc2)cc1 (stereo not drawn)
CN(CC1CCCO1)S(=O)(=O)c1ccc(C(=O)Nc2nc3cc4c(cc3s2)OCO4)cc1 (stereo not drawn)
O=C(NCc1cccnc1)/C(=C\c1ccc(-c2cccc(Cl)c2)o1)S(=O)(=O)c1ccccc1
COc1ccc(CC(=O)Nc2cccc(-c3nnc(-c4ccc(C)cc4)o3)c2)cc1OC
Cc1cc(Br)ccc1NC(=O)CNC(=O)Cn1ncc(Cl)c(Cl)c1=O
O=C1CCC2S/C(=C/Nc3ccc(C(F)(F)F)cc3)C(=O)N12 (stereo not drawn)
N#C/C(=C(/O)COc1ccc(Cl)cc1)c1nc2ccccc2s1
O=C(NCc1ccco1)c1sc(=S)n2c1[nH]c(=O)c1ccccc12
O=C(Nc1ccc(C(F)(F)F)cc1)C1CCN(S(=O)(=O)c2ccc(N3CCCC3=O)cc2)CC1
COc1ccc(NS(=O)(=O)c2cccc(NC(=O)c3ccc(S(=O)(=O)N4CCCCCC4)cc3)c2)cc1
CN(C)c1ccnc2sc3c(=O)n(Cc4ccccc4)cnc3c12
CCn1c(Oc2ccccc2F)nc2c1c(=O)n(C)c(=O)n2C
O=[N+]([O-])c1cc(S(=O)(=O)Nc2cccc(C(F)(F)F)c2)ccc1-n1nnc2ccccc21
CC(=O)n1c(Cl)c(NC(=O)CCl)c2ccccc21
COc1ccc(OC)c(CCNC(=O)C(C)n2nc(C)c3c(C)n(-c4ccc(C)cc4)nc3c2=O)c1 (stereo not drawn)
COc1ccc(-c2c[n+]3c(n2-c2ccc(C)cc2)CCCCC3)cc1.[Br-]
O=c1c2ccccc2nc(/C=C/c2cc(Br)ccc2O)n1CCCO
COc1cccc(-n2nnnc2S(C)(=O)=O)c1
CCC(=O)Nc1ccc(C(=O)Cn2ncc(Cl)c(Cl)c2=O)cc1
COc1ccc(-c2nnc(NC(=O)c3ccc(F)cc3)o2)cc1
C=C1C(=O)[C@@]23[C@H](O)C[C@@H]4C(C)(C)CC[C@H](O)[C@@]4(C)[C@@H]2CC[C@@H]1[C@H]3O
Cc1csc2c(N3CCN(C(=S)Nc4ccc(C(F)(F)F)cc4)CC3)ncnc12
Cc1cc(C)c(C(=O)/C=C/c2cccc3ccccc23)c(=O)[nH]1
CCn1nc(C)c(NC(=O)/C=C/c2ccc(OC)c(COc3ccc(Br)cc3)c2)c1C
CCOC(=O)c1cccc2c1-c1ccccc1/C2=N/O
CC(=O)c1c(C)[nH]c(C(=O)OCC(=O)Nc2ccc(C)cc2[N+](=O)[O-])c1C
CCc1ccc(NC(=O)c2cnc(N3CCN(c4ccccn4)CC3)c3ccccc23)cc1
